D1 potentiator: human D1 dopamine receptor positive modulation | P21728 | HEK293 TREx D1 cells, calcium flux, dopamine EC20 potentiation | potentiation, % at 10 µM | 360,000 tested, 0.036% active; in the data active = potentiation above about 30%
DRD3 antagonist: antagonists of human D3 dopamine receptor; D3R cells, DiscoveRx beta-arrestin luminescence, antagonist mode; active compounds read low; max response, negative = inhibition, %; 360,000 tested, 2.5% active; AID 652054; in the data active = max response below about -50%
Target sequence (P35462 whole entry, looked up): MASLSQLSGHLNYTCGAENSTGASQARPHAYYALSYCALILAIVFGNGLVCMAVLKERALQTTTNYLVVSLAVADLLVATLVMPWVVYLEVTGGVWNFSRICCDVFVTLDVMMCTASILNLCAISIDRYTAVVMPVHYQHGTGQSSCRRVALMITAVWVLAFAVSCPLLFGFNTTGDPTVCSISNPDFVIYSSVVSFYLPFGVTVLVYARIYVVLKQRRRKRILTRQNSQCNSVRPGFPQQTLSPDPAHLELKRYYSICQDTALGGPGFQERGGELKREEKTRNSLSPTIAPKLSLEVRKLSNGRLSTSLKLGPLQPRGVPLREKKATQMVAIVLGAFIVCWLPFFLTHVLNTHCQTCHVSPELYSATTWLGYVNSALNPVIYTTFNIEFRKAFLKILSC
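Cells expressing the human receptor were seeded at 1500 cells/well, incubated overnight at 37 degrees C in 5% CO2, then exposed to library compounds with dopamine controls for 90 minutes at 37 degrees C before luminescent detection.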
D1 antag: blocks dopamine activation of the human D1 receptor; 360,000 tested, 3.2% active; AID 504652; HEK293 TREx D1 cells, calcium flux, dopamine EC80; active compounds read low; P21728; activity change, negative = inhibition, % at 10 µM; in the data active = activity change below about -30%
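Tetracycline-induced HEK293 Trex D1 cells, force-coupled to calcium, dye-loaded; compounds added and read 180 s, then EC80 dopamine added and calcium flux tracked kinetically another 180 s.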
D1 ag: activates the human D1 dopamine receptor; P21728; HEK293 T-REx D1 cells, calcium flux, agonist mode; activation, % at 2 µM; 360,000 tested, 1% active; AID 504660; in the data active = activation above about 30%
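Tetracycline-induced HEK293 TREx D1 cells, force-coupled to calcium signalling, were dye-loaded with a no-wash calcium kit. Compound was pin-added after a 10 s baseline. Fluorescence was read kinetically at 1 cycle/s for 180 s, with calcium rises flagged as agonism.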
D3 ag: D3 dopamine receptor (human) agonism. D3R DiscoveRx beta-arrestin cells, luminescence, 90 min. max activation, %. 410,000 tested, 0.58% active. P35462; in the data active = max activation above about 30%
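Agonist mode: compounds and dopamine controls were applied to plated cells for 90 min at 37 degrees C after an overnight attachment at 1500 cells/well. Luminescent read-out followed 30 - 60 minutes at room temperature with DiscoveRx detection reagent.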
Numbers stand for hits; ! = not active in a repeat. In the library only some 6% were active in any assay of this set; here they are far more common.

For Cc1ccc(C(=O)Nc2nnc(S(=O)(=O)N3CCc4ccccc43)s2)cc1 the results were D1 potentiator inactive, D1 antag inactive, D1 ag inactive and D3 ag inactive.
Screening Clc1ccc(CNc2ccc(CNc3ncn[nH]3)cc2)cc1 returned D1 potentiator inactive, DRD3 antagonist inactive, D1 antag inactive, D1 ag inactive and D3 ag inactive.
Screening Cc1ccc(-c2nnc(C3CCN(S(=O)(=O)c4ccc(C)c(C)c4)CC3)o2)cc1 returned D1 potentiator inactive, D1 antag inactive, D1 ag inactive and D3 ag inactive.
Screening O=[N+]([O-])c1ccccc1CN1CCN(Cc2ccccn2)CC1 returned D1 potentiator inactive, DRD3 antagonist inactive, D1 antag inactive, D1 ag inactive and D3 ag inactive.
For COc1ccccc1OCCCCNCCO the results were D1 potentiator inactive, DRD3 antagonist inactive, D1 antag inactive, D1 ag inactive and D3 ag inactive.
Screening Cc1ccc(CN2C(=O)c3ccccc3Sc3ccc(C(=O)NCCCN4CCOCC4)cc32)cc1 returned D1 potentiator inactive, DRD3 antagonist inactive, D1 antag inactive, D1 ag 43! and D3 ag inactive.
Screening COc1ccc(CC2(CO)CCN(Cc3cc4ccccc4o3)CC2)cc1 returned D1 potentiator inactive, DRD3 antagonist -56, D1 antag inactive, D1 ag inactive and D3 ag inactive.
For CC1(C)C(c2ccc(Cl)cc2)=[N+]([O-])C2(CCCC/C2=N\O)N1O (configuration not stated) the results were D1 potentiator inactive, DRD3 antagonist inactive, D1 antag -87, D1 ag inactive and D3 ag inactive.
For O=C(NC1CCCCC1)C(c1ccccc1)N(Cc1ccco1)C(=O)Cn1cnc2ccccc21 (configuration not stated) the results were D1 potentiator inactive, DRD3 antagonist inactive, D1 antag -44.1, D1 ag inactive and D3 ag inactive.
`Cc1nc2ccc(-c3ccccc3)cc2o1` gave D1 potentiator inactive, DRD3 antagonist inactive, D1 antag -45.9, D1 ag inactive and D3 ag inactive.
Screening CCc1ccc(N=C2NC(=O)/C(=C/c3cc(OC)c(O)c(OC)c3)S2)cc1 returned D1 potentiator inactive, DRD3 antagonist inactive, D1 antag inactive, D1 ag inactive and D3 ag inactive.
`CCOC(=O)N1CCN(C(=O)CSc2nc3c([nH]c4ccccc43)c(=O)n2CC)CC1` gave D1 potentiator inactive, DRD3 antagonist inactive, D1 antag -36, D1 ag inactive and D3 ag 46.
Cc1ccc2c(CC(=O)Nc3ccc(S(=O)(=O)N4CCCC(C)C4)cc3)coc2c1 (configuration not stated) was read as D1 potentiator inactive, D1 antag inactive, D1 ag inactive and D3 ag inactive.
CC(C)CC1C(C#N)=C(N)SC(N)=C1C#N was read as D1 potentiator inactive, DRD3 antagonist inactive, D1 antag inactive, D1 ag 38.4 and D3 ag inactive.
`CN(Cc1ccccc1)c1nnc(N)s1` gave D1 potentiator inactive, DRD3 antagonist inactive, D1 antag inactive, D1 ag inactive and D3 ag inactive.
For COC(=O)c1ccccc1NC(=O)Cn1c(=O)n(CCCC(=O)NCCc2ccc(OC)c(OC)c2)c(=O)c2ccccc21 the results were D1 potentiator inactive, D1 antag -32, D1 ag inactive and D3 ag inactive.
Cc1ccccc1NC(=O)NCCCN1CCN(c2ccccc2)CC1 was read as D1 potentiator inactive, DRD3 antagonist inconclusive, D1 antag inactive, D1 ag inactive and D3 ag 49.6.
Screening COC(=O)c1c(NC(=O)COc2ccc(OC)cc2)sc2c1CCC(C)C2 (configuration not stated) returned D1 potentiator inactive, D1 antag inactive, D1 ag inactive and D3 ag inactive.
For NNC(=O)COc1ccc(-c2n[nH]c(C(F)(F)F)c2-c2ccc(Br)cc2)c(O)c1 the results were D1 potentiator inactive, DRD3 antagonist inactive, D1 antag -37.3, D1 ag 38.9 and D3 ag inactive.
CC(=O)c1ccc(NC(=O)Cn2nc(C(F)(F)F)c3c2CCC3)cc1 was read as D1 potentiator inactive, D1 antag inactive, D1 ag inactive and D3 ag inactive.
Screening O=C(COC(=O)C1CCN(S(=O)(=O)c2ccccc2C(F)(F)F)CC1)NCc1ccc(F)cc1 returned D1 potentiator inactive, DRD3 antagonist inactive, D1 antag inactive, D1 ag inactive and D3 ag 257.
`Oc1ccc(Oc2ccc3c(C(F)(F)F)cc(C(F)(F)F)nc3n2)cc1` gave D1 potentiator inactive, DRD3 antagonist inactive, D1 antag inactive, D1 ag inactive and D3 ag 44.
Screening O=C(COC(=O)c1ccccc1F)NC1CCCC1 returned D1 potentiator inactive, DRD3 antagonist inactive, D1 antag inactive, D1 ag inactive and D3 ag inactive.
Screening COc1cccc(OC)c1C(=O)N1CCN(Cc2c[nH]c3ccccc23)CC1 returned DRD3 antagonist inactive and D3 ag inactive.
Cc1nc(-c2ccc(Cl)cc2)sc1C1(C)CC(c2ccc([N+](=O)[O-])cc2)=NO1 (configuration not stated) was read as D1 potentiator inactive, DRD3 antagonist inactive, D1 antag inactive, D1 ag inactive and D3 ag 51.
`COc1ccc(CCNC(=O)c2ccc(CS(=O)(=O)c3ccc(Cl)cc3)o2)cc1OC` gave D1 potentiator inactive, DRD3 antagonist inactive, D1 antag inactive, D1 ag inactive and D3 ag inactive.
`COc1ccc(CN2CCc3nc(SCC(=O)Nc4cc(C)cc(C)c4)[nH]c(=O)c3C2)cc1` gave D1 potentiator inactive, D1 antag inactive, D1 ag inactive and D3 ag inactive.
`O=C(Nc1ccccc1)c1cnc(-c2ccccc2)nc1-c1ccccc1` gave D1 potentiator inactive, DRD3 antagonist inactive, D1 antag inactive, D1 ag inactive and D3 ag 43.
For CC(=O)Nc1cccc(C(=O)OCC(=O)NC(=O)Cc2ccccc2)c1 the results were D1 potentiator inactive, DRD3 antagonist inactive, D1 antag -33, D1 ag inactive and D3 ag inactive.
Screening O=C(NCCCN1CCN(c2ccccc2)CC1)Nc1ccccc1C(F)(F)F returned D1 potentiator inactive, DRD3 antagonist inconclusive, D1 antag inactive, D1 ag inactive and D3 ag 30.4.
O=C1C=C(NC2=CC3OC(c4ccccc4)OCC3OC2=O)CCC1 (configuration not stated) was read as D1 potentiator inactive, DRD3 antagonist -72, D1 antag -31, D1 ag inactive and D3 ag inactive.
Cc1cc(C)nc(NC(=O)/C=C/c2ccccc2Cl)c1 was read as D1 potentiator inactive, DRD3 antagonist inactive, D1 antag -70, D1 ag inactive and D3 ag inactive.
COc1ccc(-c2nc(CN3CCC(C(=O)NCc4ccc(C)cc4)CC3)c(C)o2)cc1OC was read as D1 potentiator inactive, D1 antag -31.0, D1 ag inactive and D3 ag inactive.
COc1ccc(/C=C2/CCC(CN3CCOCC3)C2=O)cc1 (configuration not stated) was read as DRD3 antagonist -67 and D3 ag inactive.
